Measurements reported in PubChem BioAssay AID1479146 (National Center for Advancing Translational Sciences (NCATS), 2020).
Results filed as inconclusive are left out. A number with no mark means an inactive call. The source made the active and inactive calls. The call rests on the fitted dose curve.

Test: Confirmatory qHTS for Huh7 cytotoxicity: counterscreen for inhibitors of MERS-S pseudo-typed particle cell entry
Conditions: viability; series mostly up to 57.1 µM; activity change, negative = cytotoxicity: at the top concentration
For `CCCN1C[C@H](C)[C@@H](O)[C@](C)(O)[C@@H](CC)OC(=O)[C@H](C)[C@@H](O[C@H]2C[C@@](C)(OC)[C@@H](O)[C@H](C)O2)C(C)[C@@H](O[C@@H]2O[C@H](C)C[C@H](N(C)C)[C@H]2O)[C@](C)(O)C[C@H]1C` (some centres not stated), the “activity change, negative = cytotoxicity” value was -7.32%. For `COc1cc(N)c(Cl)cc1C(=O)NC1CCN(CCCOc2ccc(F)cc2)CC1OC` (configuration not stated), the “activity change, negative = cytotoxicity” value was -20%. In the case of `CCn1cc(C(=O)O)c(=O)c2cc(F)c(N3CCNC(C)C3)c(F)c21` (configuration not stated), the “activity change, negative = cytotoxicity” value is reported as 0%. In the case of `CC(C)(C)NC(=O)[C@H]1CC[C@H]2[C@@H]3CC[C@H]4NC(=O)C=C[C@]4(C)[C@H]3CC[C@]12C`, the “activity change, negative = cytotoxicity” value is reported as -4.87%. For `CCN(CC)CCNC(=O)c1c(C)[nH]c(/C=C2\C(=O)Nc3ccc(F)cc32)c1C`, the Potency was 27.1 µM (active). For `CN(C)CCC=C1c2ccccc2C(C)(C)c2ccccc21`, the “activity change, negative = cytotoxicity” value was -3.85%. For `Cc1cn([C@H]2C[C@H](N=[N+]=[N-])[C@@H](CO)O2)c(=O)[nH]c1=O`, the “activity change, negative = cytotoxicity” value was -4.83%. With `CCC(C)(C)C(=O)O[C@H]1C[C@@H](C)C=C2C=C[C@H](C)[C@H](CC[C@@H]3C[C@@H](O)CC(=O)O3)[C@H]21` the “activity change, negative = cytotoxicity” value was 0%. In the case of `COc1cc([C@@H]2c3cc4c(cc3C(O[C@@H]3O[C@@H]5CO[C@@H](c6cccs6)OC5[C@H](O)[C@H]3O)C3COC(=O)[C@@H]32)OCO4)cc(OC)c1O` (some centres not stated), the Potency is reported as 5.41 µM (active). For `CCN1CCN(Cc2ccc(Nc3ncc(F)c(-c4cc(F)c5nc(C)n(C(C)C)c5c4)n3)nc2)CC1`, the Potency was 8.57 µM (active). In the case of `O=C(Nc1ccc([N+](=O)[O-])cc1Cl)c1cc(Cl)ccc1O`, the Potency is reported as 3.83 µM (active). With `Cc1nnc2n1-c1sc(CCc3ccc(CC(C)C)cc3)cc1C(c1ccccc1Cl)=NC2C` (configuration not stated) the “activity change, negative = cytotoxicity” value was -18.8%. For `COc1cccc2c1C(=O)c1c(O)c3c(c(O)c1C2=O)C[C@@](O)(C(=O)CO)C[C@@H]3O[C@H]1C[C@H](N)[C@@H](O)[C@H](C)O1`, the Potency was 2.15 µM (active). In the case of `CCc1c2c(nc3ccc(OC(=O)N4CCC(N5CCCCC5)CC4)cc13)-c1cc3c(c(=O)n1C2)COC(=O)[C@]3(O)CC`, the “activity change, negative = cytotoxicity” value is reported as 0%. For `C=C(C)[C@H]1Cc2c(ccc3c2O[C@@H]2COc4cc(OC)c(OC)cc4[C@@H]2C3=O)O1`, the Potency was 6.81 µM (active). With `COc1cccc2c1C(=O)c1c(O)c3c(c(O)c1C2=O)C[C@@](O)(C(C)=O)C[C@@H]3O[C@H]1C[C@H](N)[C@H](O)[C@H](C)O1` the Potency was 6.07 µM (active). With `C[C@]12CC[C@H](O)C[C@H]1CCC1C2CC[C@]2(C)[C@@H](c3ccc(=O)oc3)C[C@H]3O[C@]132` (some centres not stated) the Potency was 15.2 µM (active). With `CN(C)[C@@H](CCOc1cccc2ccccc12)c1ccccc1` the “activity change, negative = cytotoxicity” value was -14.8%. For `COc1cccc2c1C(=O)c1c(O)c3c(c(O)c1C2=O)C[C@@](O)(C(=O)CO)CC3OC1CC(N2CCOC(OC)C2)C(O)C(C)O1` (some centres not stated), the Potency was 0.136 µM (active). In the case of `CCCCCCCCCCCCOCCOCCOCCOCCOCCOCCOCCOCCOCCO`, the “activity change, negative = cytotoxicity” value is reported as -10.8%. With `CC(=O)OCC1=C(C(=O)O)N2C(=O)[C@@H](NC(=O)Cc3cccs3)[C@H]2SC1` the “activity change, negative = cytotoxicity” value was 0%. With `COc1c(OCCCN2CCOCC2)ccc2c3n(c(=NC(=O)c4cnc(N)nc4)nc12)CCN3` the activity change, negative = cytotoxicity was -10.8% [at 11.2 µM]. For `CC[C@H](C)C(=O)O[C@H]1C[C@@H](C)C=C2C=C[C@H](C)[C@H](CC[C@@H]3C[C@@H](O)CC(=O)O3)[C@H]21`, the “activity change, negative = cytotoxicity” value was -14.4%. In the case of `CC(C)C(=O)Oc1ccc(CO)cc1[C@H](CCN(C(C)C)C(C)C)c1ccccc1`, the “activity change, negative = cytotoxicity” value is reported as -16.1%. In the case of `Nc1ccn([C@@H]2O[C@H](CO)[C@@H](O)C2(F)F)c(=O)n1`, the “activity change, negative = cytotoxicity” value is reported as -18.8%. In the case of `COc1cc2nccc(Oc3ccc(NC(=O)NC4CC4)c(Cl)c3)c2cc1C(N)=O`, the “activity change, negative = cytotoxicity” value is reported as -19%. With `CC(=O)N1CCN(c2ccc(OC[C@H]3CO[C@](Cn4ccnc4)(c4ccc(Cl)cc4Cl)O3)cc2)CC1` the “activity change, negative = cytotoxicity” value was -7.77%.
